In PubChem BioAssay (Tox21):
“And” between values parts separate entries of the source, which are not always exact repeats. Identical values can stand only once. Inconclusive results are not listed. Where a call stands in place of a potency, no number is given. Unmarked numbers belong to inactive results. The source made the active and inactive calls. The call rests on the fitted dose curve; in most records, active means well fitted cell-killing curve with a large enough effect in the repeat runs; inconclusive means weak or mixed curves, or effect the other way; inactive means flat fitted curve, though single readings scatter.

Key:
[1] = cAMP Responsive Elements (CRE) small molecule antagonists, cell-based qHTS assay: qHTS cell viability counter screen (AID 2060913); details: CRE-bla HEK293T viability, CellTiter-Glo luminescence, 5 h; series mostly up to 92.4 µM; further: nearly all actives have a fitted effect of over 40% in size
Outline: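 Viability of NKH477-stimulated (0.25 uM final) CRE-bla HEK293T cells is measured by CellTiter-Glo luminescence following 3 hrs compound exposure at 37 C.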

[2] = cAMP Responsive Elements (CRE) small molecule agonists, cell-based qHTS assay: qHTS cell viability counter screen (AID 2060914); details: CRE-bla HEK293T viability, CellTiter-Glo luminescence, 5 h; series mostly up to 92.4 µM;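 further: viability read after 3 h of compound exposure; nearly all actives have a fitted effect of over 50% in size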
Outline: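 CRE-bla HEK 293T cells, plated 18 h at 37 °C, were exposed to compounds for 3 h at 37 °C/5% CO2. Viability was then measured in the same wells by CellTiter-Glo luminescence after 30 min at room temperature.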
Potency means the concentration at half of the fitted maximal effect.

SMILES | Potency [1] | Potency [2] | viability change, negative = cytotoxic [1] | activity change, negative = cytotoxicity [2]
O=C1Nc2ccc([N+](=O)[O-])cc2C1=O | inactive | inactive |  | 
OCCN1C[C@H](O)[C@@H](O)[C@H](O)[C@H]1CO | inactive | inactive |  | 
CN(Cc1cc(Br)cc(Br)c1N)C1CCCCC1 | inactive | inactive |  | 
O[C@@H](CNC[C@H](O)[C@H]1CCc2cc(F)ccc2O1)[C@@H]1CCc2cc(F)ccc2O1 | inactive | inactive |  | 
CC[Si](OC(C)=O)(OC(C)=O)OC(C)=O | inactive | inactive |  | 
C[Si](C)O[Si](C)(C)O[Si](C)(C)O[Si](C)C | inactive | inactive |  | 
CC(C)=CCC/C(C)=C/CO | inactive | inactive |  | 
CCCCCCCCCCCCN1CCOCC1 | inactive | inactive |  | 
CCC(C)c1cc(C(C)(C)C)c(O)c(C(C)(C)C)c1 (centres undefined) | inactive | inactive |  | 
CC(CN1c2ccccc2Sc2ccccc21)N(C)C (centres undefined) | inactive | inactive |  | 
Cc1c(C(=O)NCCO)[n+](=O)c2ccccc2n1[O-] | inactive | inactive |  | 
CC(C)COCC(CN(Cc1ccccc1)c1ccccc1)N1CCCC1 (centres undefined) | 29.8 µM (active) | inactive |  | 
COc1cc(/C=C/C(=O)O[C@H]2CC[C@]34C[C@]35CC[C@]3(C)[C@@H]([C@H](C)CCC=C(C)C)CC[C@@]3(C)[C@@H]5CC[C@H]4C2(C)C)ccc1O | inactive | inactive |  | 
O=S(=O)(O)c1ccccc1O | inactive | inactive |  | 
CC(=O)NS(=O)(=O)c1ccc(N)cc1 | inactive | inactive |  | 
Nc1ccc2c(c1)C(=O)c1ccccc1C2=O | inactive | inactive |  | 
Cn1c(=O)[nH]c2ncn(C)c2c1=O | inactive | inactive |  | 
CC(C)CCO | inactive | inactive |  | 
CN(C)CCC(c1ccccc1)c1ccccn1 (centres undefined) | inactive | inactive |  | 
CCC(C)CO (centres undefined) | inactive | inactive |  | 
CC/C=C(\C)C=O | inactive | inactive |  | 
CCO/C([O-])=N/c1c[n+](N2CCOCC2)no1 | inactive | inactive |  | 

SMILES | Potency [1] | Potency [2] | viability change, negative = cytotoxic [1] | activity change, negative = cytotoxicity [2]
IC(I)I | inactive | inactive |  | 
O=S(O)O |  |  | 17.7% [at 18.9 µM] | 3.71% [at 18.9 µM]
Cc1nc(Nc2ncc(C(=O)Nc3c(C)cccc3Cl)s2)cc(N2CCN(CCO)CC2)n1 | inactive | inactive |  | 
CCCCCCCC/C=C/CCCCCCCC1=NCCN1CCO | inactive | inactive |  | 
CC(C)(C)OC=O | inactive | inactive |  | 
CCCO[Si](OCCC)(OCCC)OCCC | inactive | inactive |  | 
C=CCCC=C | inactive | inactive |  | 
CCOC(=O)OC(C)OC(=O)[C@@H]1N2C(=O)[C@@H](NC(=O)[C@H](N)c3ccccc3)[C@H]2SC1(C)C (some centres undefined) | inactive | inactive |  | 
CC(C)=CCC/C(C)=C/C=N/O | inactive | inactive |  | 
Cc1nc2ccccc2c(=O)o1 | inactive | inactive |  | 
CC(=O)N1CCN(c2ccc(OC[C@H]3CO[C@](Cn4ccnc4)(c4ccc(Cl)cc4Cl)O3)cc2)CC1 | 54.5 µM (active) | 68.6 µM (active) |  | 
CCCCCCCCC/C=C/CC1CC(=O)OC1=O (centres undefined) | inactive | inactive |  | 
Nc1cc(C(=O)O)ccc1Cl | inactive | inactive |  | 
Cc1cccc(N)n1 | inactive | inactive |  | 
c1coc(Cn2cccc2)c1 | inactive | inactive |  | 
COc1ccnc(CS(=O)c2nc3ccc(OC(F)F)cc3[nH]2)c1OC (centres undefined) | inactive | inactive |  | 
CCCCCCCCCCCCCCCCBr |  |  | -5.25% [at 18.9 µM] | 6.55% [at 18.9 µM]
CCCCCCCCCCCCCC[P+](CCCC)(CCCC)CCCC | 60.8 µM (active) and 28.5 µM (active) | 60.8 µM (active) and 61.1 µM (active) |  | 
CC(C)(C)CC(C)(C)c1ccc(Nc2ccc(C(C)(C)CC(C)(C)C)cc2)cc1 |  |  | -5.06% [at 8.39 µM] | 6.62% [at 8.39 µM]
Cc1c[nH]c(=O)[nH]c1=O | inactive | inactive |  | 
CCOc1ccc(N=Nc2ccc(/C=C/c3ccc(N=Nc4ccc(OCC)cc4)cc3S(=O)(=O)O)c(S(=O)(=O)O)c2)cc1 | inactive | inactive |  | 
CC(=O)Oc1ccc(C)cc1 | inactive | inactive |  | 

SMILES | Potency [1] | Potency [2] | viability change, negative = cytotoxic [1] | activity change, negative = cytotoxicity [2]
ClC(Cl)Cl | inactive | inactive |  | 
C[C@@H]1CC(=O)NN=C1c1ccc(NN=C(C#N)C#N)cc1 | inactive | inactive |  | 
NC(Cc1ccc(Cl)cc1)C(=O)O (centres undefined) |  |  | 9.93% [at 0.349 µM] | -0.576% [at 0.349 µM]
Nc1cc([N+](=O)[O-])ccc1O | inactive | inactive |  | 
C[C@]1(Cn2ccnn2)[C@H](C(=O)O)N2C(=O)C[C@H]2S1(=O)=O | inactive | inactive |  | 
CCCOCCO | inactive | inactive |  | 
CCOC(=O)/C=C(C)/C=C/C=C(C)/C=C/c1c(C)cc(OC)c(C)c1C | inactive | inactive |  | 
O=C(CCc1ccc(O)cc1)c1c(O)cc(O)cc1O | inactive | inactive |  | 
CC(O)CCCCn1c(=O)c2c(ncn2C)n(C)c1=O (centres undefined) | inactive | inactive |  | 
CCCC(C)CC (centres undefined) | inactive | inactive |  | 
Cc1oc(-c2ccccc2)nc1CCC(=O)c1ccc(CC2SC(=O)NC2=O)cc1 (centres undefined) | inactive | inactive |  | 
NC(=O)Cn1c(=O)cc(CCN2CCN(c3nccc4sccc34)CC2)c2ccc(F)cc21 | inactive | inactive |  | 
CC(C)(C)C(=O)Oc1ccc(S(=O)(=O)Nc2ccccc2C(=O)NCC(=O)O)cc1 | inactive | inactive |  | 
CCCCCCCCN(C)C | inactive | inactive |  | 
CC(=O)O[C@]1(C(C)=O)CC[C@H]2[C@@H]3C[C@H](C)C4=CC(=O)CC[C@]4(C)[C@H]3CC[C@@]21C | inactive | inactive |  | 
CCC(=O)O[C@]1(C(=O)CCl)[C@@H](C)C[C@H]2[C@@H]3CCC4=CC(=O)C=C[C@]4(C)[C@@]3(F)[C@@H](O)C[C@@]21C | inactive | inactive |  | 
O=C(O)CO | inactive | inactive |  | 
O=C(OCC1(COC(=O)c2cccnc2)CCCC(COC(=O)c2cccnc2)(COC(=O)c2cccnc2)C1O)c1cccnc1 | inactive | inactive |  | 
Nc1nc2c(ncn2CCC(CO)CO)c(=O)[nH]1 | inactive | inactive |  | 
CN1CCC[C@@H]1c1cccnc1 | inactive | inactive |  | 
O=c1[nH]c(=O)n([C@H]2O[C@H](CO)[C@@H](O)[C@@H]2O)cc1/C=C\Br | inactive | inactive |  | 
c1coc(CNc2ncnc3nc[nH]c23)c1 | inactive | inactive |  | 

SMILES | Potency [1] | Potency [2] | viability change, negative = cytotoxic [1] | activity change, negative = cytotoxicity [2]
CCCCC(CC)COC(C)=O (centres undefined) | inactive | inactive |  | 
CCCCOC(=O)CC | inactive | inactive |  | 
N#CCc1ccccc1[N+](=O)[O-] | inactive | inactive |  | 
CCCOC(=O)CC | inactive | inactive |  | 
Cc1cccc(N(C)C(=S)Oc2ccc3ccccc3c2)c1 | inactive | inactive |  | 
C=CC[N+](C)(C)CC=C | inactive | inactive |  | 
Cc1ccc(-c2ccccc2)cc1 | inactive | inactive |  | 
CN1CC(=O)N2[C@H](c3ccc4c(c3)OCO4)c3[nH]c4ccccc4c3C[C@@H]2C1=O | inactive | inactive |  | 
CCOc1ccccc1O | inactive | inactive |  | 
C=CCOC(=O)C(=C)C | inactive | inactive |  | 
CN1CCC(=C2c3ccccc3Sc3ccccc32)CC1 | inactive | inactive |  | 
Cc1cc(C(C)(C)C)cc(C)c1CC1=NCCN1 | inactive | inactive |  | 
N#Cc1ccc(C(=O)O)cc1 | inactive | inactive |  | 
CN(N=O)C(=O)N[C@@H]1[C@@H](O)[C@H](O)[C@@H](CO)O[C@@H]1O | inactive | inactive |  | 
C=C[C@H]1CN2CC[C@H]1C[C@@H]2[C@@H](O)c1ccnc2ccc(OC)cc12 | inactive | inactive |  | 
O=C(OC1C[C@H]2CC[C@@H](C1)[N+]21CCCC1)C(O)(c1ccccc1)c1ccccc1 (some centres undefined) | inactive | inactive |  | 
O=c1cccc[nH]1 | inactive | inactive |  | 
CCCCC/C=C\C/C=C\CCCCCCCC(=O)NC(C)c1ccccc1 (centres undefined) | inactive | inactive |  | 
C=CC(=O)OCCC#N | inactive | inactive |  | 
CC(=O)c1ccc(Cl)c(Cl)c1Cl | inactive | inactive |  | 
CC(=O)OCCOCCOCCOC(C)=O | inactive | inactive |  | 
CC(C)=O | inactive | 25 µM (active) |  | 

SMILES | Potency [1] | Potency [2] | viability change, negative = cytotoxic [1] | activity change, negative = cytotoxicity [2]
Oc1ccc2c(c1)OCO2 | inactive | inactive |  | 
N#Cc1ccc(C2CCCc3cncn32)cc1 (centres undefined) | inactive | inactive |  | 
C[C@]12C(=O)OC(=O)[C@H]1[C@H]1C=C[C@@H]2C1 | inactive | inactive |  | 
COc1cc2c(c(OC)c1OC)-c1ccc(OC)c(=O)cc1[C@@H](NC(C)=O)CC2 | inactive | inactive |  | 
CC(C)N1C(=O)c2ccccc2C1=O | inactive | inactive |  | 
COc1cc(NS(=O)(=O)c2ccc(N)cc2)nc(OC)n1 | inactive | inactive |  | 
CC1=CC[C@H]2C[C@@H]1C2(C)C | inactive | inactive |  | 
C[C@H]1O[C@H](O[C@H]2[C@H](O)[C@@H](O)[C@@H](O[C@H]3[C@H](O)[C@@H](O)[C@H](O)O[C@@H]3CO)O[C@@H]2CO)[C@H](O)[C@@H](O)[C@@H]1N[C@H]1C=C(CO)[C@@H](O)[C@H](O)[C@H]1O | inactive | inactive |  | 
OCC1CCCO1 (centres undefined) | inactive | inactive |  | 
O=c1cc(CO)occ1O | inactive | inactive |  | 
CC(S)C(=O)NCC(=O)O (centres undefined) | inactive | inactive |  | 
c1ccc(CCNc2nc(-c3ccccc3)cs2)cc1 | inactive | inactive |  | 
CC(C)OC(=O)CCC(=O)OC(C)C | inactive | inactive |  | 
O=C(O)Cc1cc(I)c(Oc2cc(I)c(O)c(I)c2)c(I)c1 | inactive | inactive |  | 
CCCCCCCCCCCCCCCCCC[N+](C)(C)C | 54.6 µM (active) | 61.3 µM (active) |  | 
CN(C)Cc1cc(CN(C)C)c(O)c(CN(C)C)c1 | inactive | inactive |  | 
NC(N)=N/N=C/c1c(Cl)cccc1Cl | inactive | inactive |  | 
Cc1nc2ccc(Cl)cc2[nH]1 | inactive | inactive |  | 
Cc1cc2c(cc1C(F)(F)F)N(C(=O)Nc1ccc(Oc3cccnc3C)nc1)CC2 | inactive | inactive |  | 
